Bioassay records as filed in PubChem BioAssay.
CHO-K1 Ca ag: M1 agonist counterscreen hit in parental CHO-K1 cells | Fluo-8 calcium fluorescence; scaled to maximal ATP response, vehicle zero | activation, % at 3 µM | 0.48% of 360,000 active | AID 602248; in the data active = activation above about 15%;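 also: untransfected CHO-K1 host cells lacking M1 receptor as counterscreen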
M1 antag: antagonists of human M1 muscarinic receptor | CHO-K1 hM1, Fluo-8 calcium fluorescence, ACh EC80 antagonist | P11229 | 1.3% of 360,000 active | inhibition, % at 3 µM | AID 588852;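 active = percent inhibition above its own plate's cutoff, namely the mean of that plate's compound wells plus 3 SD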;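 also: peak over basal fluorescence ratio during 140 s after agonist addition; 0% = ACh EC80 plus DMSO and 100% = DMSO alone without agonist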
Target sequence (P11229 whole entry, looked up): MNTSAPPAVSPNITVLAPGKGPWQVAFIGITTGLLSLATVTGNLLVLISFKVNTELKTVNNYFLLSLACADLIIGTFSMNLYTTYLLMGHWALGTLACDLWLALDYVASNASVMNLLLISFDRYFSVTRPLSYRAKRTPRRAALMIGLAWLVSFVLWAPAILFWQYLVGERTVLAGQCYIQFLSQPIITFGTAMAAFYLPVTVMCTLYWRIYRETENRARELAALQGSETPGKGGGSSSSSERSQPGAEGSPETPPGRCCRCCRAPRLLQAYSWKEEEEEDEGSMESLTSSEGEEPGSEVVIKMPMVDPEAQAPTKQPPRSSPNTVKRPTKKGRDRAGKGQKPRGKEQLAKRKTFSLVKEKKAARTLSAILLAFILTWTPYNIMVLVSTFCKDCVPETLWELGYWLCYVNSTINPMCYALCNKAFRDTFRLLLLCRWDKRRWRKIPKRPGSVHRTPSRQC
CHO-K1 Ca antag: nonselective inhibitor or artifact in parental CHO-K1 cells; inhibition, % at 3 µM; ATP-induced calcium, Fluo-8 fluorescence; AID 602250; 0.6% of 360,000 active;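 active = inhibition above a per-plate cutoff, the plate's mean sample inhibition plus 3 SD, cut at about 24% in these data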;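 also: 0% = DMSO plus EC80 ATP and 100% = DMSO alone without ATP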
CHRM1 agonist: activates human CHRM1 receptor; CHO-K1 hM1, Fluo-8 calcium fluorescence, agonist mode; 0% DMSO, 100% acetylcholine EC100; activation, % at 3 µM; 0.33% of 360,000 active; AID 588814;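 active = activation above the run's mean compound activation plus 3 SD, cut at about 16% in these data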;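 also: peak over basal fluorescence ratio within a 140 s kinetic read after compound addition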
CHO-K1 Ca PAM: counter-screen for M1 PAMs: effect in parental CHO-K1 cells; ATP EC20, Fluo-8 calcium fluorescence; 0% at ATP EC20, 100% at ATP max; activation, % at 3 µM; 0.02% of 360,000 active; AID 602247;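 active = activation above the run cutoff, the mean activation of all test compounds plus 3 SD, cut at about 40% in these data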;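 also: peak over basal fluorescence ratio in a 140 s read after ATP addition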
M1 PAM: human CHRM1 positive allosteric modulation | 0.088% of 360,000 active | activation, % at 3 µM | CHO-K1 hM1, Fluo-8 calcium fluorescence, ACh EC20; 0% = ACh EC20, 100% = maximal ACh | P11229; in the data active = activation above about 19%, passing the limit was not always enough
An asterisk follows results filed as active. In the library only some 2.4% were active in any assay of this set; here they are far more common.

SMILES	CHO-K1 Ca ag	M1 antag	CHO-K1 Ca antag	CHRM1 agonist	CHO-K1 Ca PAM	M1 PAM
O=C(CSc1ccc(Cl)cc1)N1N=CCC1c1ccccc1 (stereo unspecified)	2	1	-7	-6	12	-7
COc1cc(O)c(C(CC(=O)N2CCOCC2)c2ccc3c(c2)OCO3)c(OC)c1 (stereo unspecified)	-1	36*	2	-1	-20	-20
COc1ccc(NS(=O)(=O)c2cccc(C(=O)NCC3(N4CCCCC4)CCCCC3)c2)cc1	1	1	-3	-7	-3	1
O=C(c1ccc(CS(=O)c2cccc(Cl)c2)o1)N1CCCCCC1 (stereo unspecified)	11	1	-8	-2	6	-7
O=C(COc1ccc(C(=O)NCc2cccnc2)cc1)Nc1cccc(C(F)(F)F)c1	9	36*	13	-2	-27	-18
CC(C)c1ccc(-n2c(-c3ccccc3)c[n+]3c2CCc2ccccc2-3)cc1	11	26	32*	-13	1	-21
COc1cc2c(cc1NC(=O)CN1CCN(S(=O)(=O)c3ccc(C)cc3)CC1)oc1ccccc12	0	-31	12	15	-6	23*
O/N=C/c1cccc[n+]1CCCCCC[n+]1ccccc1/C=N/O	1	45*	3	-9	4	-22
COc1ccc(NC(=O)c2ccccc2)c([N+](=O)[O-])c1	1	-9	-8	-2	5	9
CC(CCc1ccc(O)cc1)N1CCC(Oc2ccc(C(=O)N3CCCC3)cc2)CC1 (stereo unspecified)	1	11	-7	-6	0	-9
O=C(Nc1ccc(C(=O)O)cc1)/C(=C\c1ccc([N+](=O)[O-])cc1)NC(=O)c1ccc(Br)cc1	-1	6	28*	-3	-18	-9
CCn1c(=O)n(CCc2ccccc2)c(=O)c2c3c(sc21)CCCC3	9	6	9	-2	7	-7
CN(C)c1ccc(CNC(=O)c2ccc(CNc3c(N4CCCCC4)c(=O)c3=O)cc2)cc1	0	-12	2	-7	10	27*
CC(Sc1n[nH]c(N)n1)C(=O)Nc1cccc2ccccc12 (stereo unspecified)	-1	7	3	4	-20	3
COc1ccc2c(c1OC)C(=O)OC2	0	1	8	9	-15	9
COc1ccc(-c2nn(-c3ccccc3)cc2C(=O)NC(=S)Nc2cc(Cl)ccc2Cl)cc1	0	-37	-5	1	10	26*
O=C(O)C12CC3CC(C1)CC(n1ncc(N4CCN(c5ccccc5)CC4)c(Cl)c1=O)(C3)C2	0	13	18	-5	-9	-9
CC(=O)c1cccc(NS(=O)(=O)c2ccc(-c3cnc(C4CC4)o3)cc2)c1	16*	32*	12	4	1	-12
CCOc1ccc2[nH]c3c(NCCc4ccc(OC)c(OC)c4)ncnc3c2c1	4	1	-4	-3	-6	-8
CC(=O)NCCNc1nc(NCc2ccccc2)nc2ccsc12	10	8	9	32*	-11	-27
CC(=O)Nc1ccc(NC(=O)COC(=O)c2cc(S(=O)(=O)N3CCCC3)ccc2O)cc1	0	30*	-7	-1	16	-15
CCn1c(C)nnc1SCC(=O)Nc1cccc(Cl)c1	0	-6	-9	1	20	5
O=C(CCc1c[nH]c2ccccc12)NC(Cc1c[nH]c2ccccc12)C(=O)O (stereo unspecified)	0	-12	-8	-2	20	17
Cc1c(CCOC(=O)c2cc([N+](=O)[O-])cc([N+](=O)[O-])c2)sc[n+]1CC(=O)c1ccccc1	0	32	-14	-6	10	-16
Cc1ccc(NC(=O)C2(C)CCN2Cc2csc3ccccc23)cc1 (stereo unspecified)	0	45*	-4	-9	15	-29
SMILES	CHO-K1 Ca ag	M1 antag	CHO-K1 Ca antag	CHRM1 agonist	CHO-K1 Ca PAM	M1 PAM
CCNc1ccc2noc3c2c1C(=O)c1ccccc1-3	51*	36*	27*	75*	-2	-20
CCOC(=O)c1c(-c2ccccc2)csc1NC(=O)c1ccc(N2C(=O)CCC2=O)cc1	0	15	25*	-3	-13	-6
Cc1ccc(C(=O)NCCc2nc3ccccc3[nH]2)cc1[N+](=O)[O-]	1	5	24*	-1	-12	-6
NCCCC(=O)N1c2ccccc2Sc2ccc(Cl)cc21	5	100*	-9	-9	22	-28
COc1ccc(CNC(=O)C[C@H]2C(=O)N(Cc3ccccc3)C[C@@H]2Cc2ccccc2)cc1	0	2	3	-5	-15	1
OCC1(Cc2ccccc2)CCCN(Cc2ccc(-c3ccco3)cc2)C1 (stereo unspecified)	4	44*	-11	-8	11	-24
O=C1CC(N2CCN(C3CC(=O)N(CCc4ccccc4)C3=O)CC2)C(=O)N1CCc1ccccc1 (stereo unspecified)	2	0	-1	-3	-8	0
O=C1C(Cl)=C(NS(=O)(=O)c2ccc([N+](=O)[O-])cc2)C(=O)c2ccccc21	0	-3	-1	-3	13	3
CCOc1cc(CNCCSc2nnnn2C)cc(Br)c1OCc1ccccc1	1	29*	17	-1	-7	-7
Cc1ccccc1-c1nnc(SCC(=O)NCC2CCCO2)o1 (stereo unspecified)	0	-13	-14	-1	20	8
C=CCN(CC=C)CCCOc1ccccc1C(=O)OC	1	-14	-11	-10	27	7
O=[N+]([O-])c1cccc(COc2ccc(CN3CCCC3)cc2)c1	2	59*	-12	-8	13	-30
COc1ccc(NS(=O)(=O)c2ccc(-c3coc(C)n3)cc2)cc1	6	-7	-11	9	9	15
CCN1CCC(CN2CCNC2=S)CC1	0	-4	-6	-9	16	2
CC(C(=O)N1CCCC1)c1ccc([N+](=O)[O-])cc1 (stereo unspecified)	0	-1	-5	-9	9	5
CC(C)(C)c1cc2nc(N)nc(N)n2n1	0	-14	6	0	-13	10
CCN1CCN(c2cc(C(C)(C)C)nc3c(-c4ccccc4)c(C)nn23)CC1	18*	7	-9	-5	12	-2
O=C(O)C1CCC(=O)N1C1c2ccccc2Oc2ccccc21 (stereo unspecified)	0	10	5	-4	-13	-9
O=C(c1cc(=O)[nH]c2ccccc12)N1CCN(Cc2ccc3c(c2)OCO3)CC1	1	-6	-14	-2	18	6
